# Most compounds without a hit are left out; they make up all but 21% or so of the library.
# Pf growth 96h = Primary qHTS for delayed death inhibitors of the malarial parasite plastid, 96 hour incubation | Potency, µM (series often up to 28.7 µM), without a hit: top-dose activity change, negative = inhibition, actives largely listed as inhibitors | P. falciparum luciferase reporter growth, 96 h | 320,000 tested, 6.9% active; further: potency means the concentration at half of the fitted maximal effect; on the % scale 0 is the no-effect control and ±100 the full control effect
#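 Two-generation exposure (96 h) targets delayed-death phenotype. Reporter parasites carrying integrated firefly luciferase, in red cells at 2% hematocrit and 0.05% parasitemia final, kept at 37 C, 5% CO2; luminescence loss indicates inhibition.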
# Pf growth 48h = Primary qHTS for delayed death inhibitors of the malarial parasite plastid, 48 hour incubation; 310,000 tested, 5.9% active; AID 504832, 2011; Potency, µM (doses to about 28.7 µM), for the others: top-dose activity change, negative = inhibition, usual class: inhibitors; P. falciparum luciferase growth in erythrocytes, 48 h; further: potency means the concentration at half of the fitted maximal effect; on the % scale 0 is the no-effect control and ±100 the full control effect
#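 Luciferase-expressing P. falciparum in infected erythrocytes (2% hematocrit, 0.1% parasitemia final) in RPMI 1640/0.5% Albumax were exposed to compound for 48 hours at 37 C, 5% CO2; growth read as luminescence.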
# NS1 function inh = qHTS Assay for Inhibitors of Influenza NS1 Protein Function. Potency, µM (series often up to 46.1 µM), for inactives: at the top dose activity, positive = more growth. 270,000 tested, 0.4% active; calls by dose curve; further: potency means the concentration at half of the fitted maximal effect; actives are rising curves; nearly all actives have a fitted effect of over 50% in size
#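 Compounds were scored for reversing the slow growth caused by influenza A NS1 in S. cerevisiae, measured by optical density at 600 nm. Assay medium contained 2% galactose at pH 6.0; NS1-free yeast of the same strain were the positive control.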
# Cycloheximide cs = Cycloheximide Counterscreen for Small Molecule Inhibitors of Shiga Toxin; cell reporter, cycloheximide protein synthesis inhibition counterscreen; max response, %; 300,000 tested, 12% active; AID 2314, 2010; in the data active means max response mostly above about 13%, no sharp cut-off; inactive means mostly below about 14%; further: read at 38.3 µM for the half of the compounds with a filed dose; 0% is about no effect
# SARS PLpro yeast = qHTS of Yeast-based Assay for SARS-CoV PLP. S. cerevisiae expressing SARS-CoV PLpro, growth rescue. Potency, µM (series often up to 32.9 µM), for the others: at the top dose activity, positive = growth rescue, most hits filed as activators. 330,000 tested, 0.19% active. AID 485353, 2010; calls by dose curve; further: potency means the concentration at half of the fitted maximal effect; 0% is about no effect; nearly all actives have a fitted effect of over 55% in size
# Shiga toxin inh = A qHTS for Small Molecule Inhibitors of Shiga Toxin. Vero cells, Shiga toxin protein synthesis inhibition reporter. inhibition, % at 38.7 µM. 290,000 tested, 9.2% active. AID 2315, 2010; in the data active means inhibition mostly above about 28%, no sharp cut-off; inactive means mostly below about 43%; further: 0% is about no effect
# * hit, by the source's call; i = inactive; u = inconclusive; x = no result shown; ! = a repeat was not active. Unless noted, the call rests on the fitted dose curve; in most records, active means well fitted inhibition curve with a large enough effect; inconclusive means small, poorly fitted or top-dose-only effect, or another doubt; inactive means no such curve, though single readings can be large or run the other way.
SMILES,Pf growth 96h,Pf growth 48h,NS1 function inh,Cycloheximide cs,SARS PLpro yeast,Shiga toxin inh
CCCOc1ccc(CCCN=C(N)N)cc1Cl,-12%,u,-3%,0,-2%,27
Cc1ccc(OCC(=O)Nc2cc(NC(=O)COc3ccc(C)c(C)c3)cc(C(=O)O)c2)cc1C,39%,32%,15%,1,-6%,9
COC(=O)C/C=C/[C@@H](C)[C@@H](/C=N/OC[C@H]1O[C@H](c2ccccc2)C=C[C@@H]1Oc1ccc(OC)cc1)OC,u,-67%,-25%,-3,3%,-15
COC(=O)c1c(C)cc(C)n2c1nc1ccccc12,7.4µM*,12%,-16%,15,0%,-9
Cc1ccc(C(=O)Nc2nc3ccccc3s2)s1,44%,-101%,-18%,52*,3%,32
CC1CCCCC1NS(=O)(=O)c1ccc(S(=O)(=O)N2CCN(CCC#N)CC2)cc1 (stereo not given),-24%,13µM*,-27%,6,-2%,12
COc1cc(OC)cc(C(=O)N2CCC(C(=O)NCCc3ccccc3)CC2)c1,126%,2%,-18%,24*,2%,x
O=C(CN1c2ccccc2Sc2ccccc21)N/N=C/c1ccc(Cl)cc1Cl,u,u,-1%,2,-6%,11
O=[N+]([O-])c1cccc(-c2nc(-c3ccccc3)no2)c1,-65%,264%,-2%,16,1%,49*
O=C(O)c1ccc(NC(=O)c2cccc(NC(=O)c3cccs3)c2)cc1,0%,-13%,2%,-3,-4%,16
O=C(c1cccc(Cl)c1)N1CCN(CCCc2ccccc2)CC1,-5%,x,4%,8,-2%,19
Cc1cccc(/C(N)=N/OC(=O)N2CCOCC2)c1,2.6µM*,u,-2%,24*,-19%,101*
C=CCn1c(SCC(=O)/C(C#N)=C(\C)N)nc2sc(CC)cc2c1=O,10µM*,u,-24%,7,1%,18
CCOC(=O)c1c(NC(=O)COC(=O)c2cnccn2)sc(C)c1C,x,x,x,x,1%,x
O=C(Nc1ccccc1)c1cnc2ccccc2n1,135%,203%,2%,40*,-1%,60*
S=c1[nH]nc(-c2ccc3ccccc3n2)n1-c1ccc(Cl)cc1,0.59µM*,7%,24%,-1,-3%,-3
Cc1cccc(NC(=S)NNC(=O)c2ccccc2Br)c1,64%,0%,-9%,20*,u,78*
CC(C)OC(=O)CSc1nc(Cc2ccccc2)nc2ccccc12,u,u,-5%,-3,0%,-1
CCN(CC)S(=O)(=O)c1ccc(/C=C/C(=O)OCC(=O)NNC(=O)c2ccc(OC)cc2)cc1,-3%,-14%,x,x,3%,x
Cc1cccc(C(=O)N[C@H](C(=O)Nc2cc(S(=O)(=O)N3CCCCC3)ccc2C)C(C)C)c1,u,u,1%,0,-13%,-6
CCCN1CCc2nc(SCC(=O)Nc3ccc(C)c(Cl)c3)[nH]c(=O)c2C1,53%,23%,13%,-1,-5%,-2
Cc1[nH]n(CCC#N)c(=O)c1CC(=O)N1CCN(c2ccccc2)CC1,u,u,-1%,-4,-1%,-8
c1ccc(-c2cnnc(SCc3cn4cccnc4n3)n2)cc1,9.3µM*,10µM*,-34%,1,-6%,31
Cc1ccc(C(=O)NCC(=O)N2CCCCCC2)cc1,125%,101%,-12%,50*,28%,46*
Cn1c(=O)c2ncn(CC(=O)Nc3cccc(-c4nc5ccccc5s4)c3)c2n(C)c1=O,31%,171%,-59%,53*,2%,118*
SMILES,Pf growth 96h,Pf growth 48h,NS1 function inh,Cycloheximide cs,SARS PLpro yeast,Shiga toxin inh
CC1CC(C)CN(C2CCCCC2NS(=O)(=O)c2ccc(Cl)cc2)C1 (stereo not given),27%,-22%,-1%,-2,1%,-5
C/C(=N\NC(=O)Cc1c(C)[nH][nH]c1=O)c1cccc(Br)c1,u,-4%,4%,-3,1%,14
COc1ccc(/C=C(/C#N)C(=O)NC2CCCCC2)cc1Br,u,u,3%,-4,-7%,21
COc1ccc(C)cc1NCc1ccc(OC)c(C)c1OC,0%,u,1%,4,-1%,9
CC(C)C[C@@]12C(=O)N(c3cccc(F)c3)C(=O)N1[C@H](c1ccc(Br)cc1)[C@@H]1C(=O)N(C(C)(C)C)C(=O)[C@@H]12,5.2µM*,13µM*,x,x,-1%,x
O=C1/C(=C/c2ccc([N+](=O)[O-])cc2)Oc2cc(O)ccc21,41%,55%,-43%,40*,-6%,67*
OCCCCNCc1ccc(OCc2ccccc2)cc1,101%,17%,-13%,14*,7%,34
COc1cc(OC)cc(-c2nc(-c3cccs3)no2)c1,3%,290%,x,44*,7%,76
Cc1ccc(NC(=O)COC(=O)c2cc(C)nc3ccccc23)c([N+](=O)[O-])c1,-3%,17%,12%,-2,2%,-8
Cc1ccc(S(=O)(=O)N2CC(O)CC2C(=O)OCC(=O)Nc2ccc([N+](=O)[O-])cc2C(F)(F)F)cc1C (stereo not given),x,x,x,x,-1%,x
Cn1nc([N+](=O)[O-])nc1Oc1ccccc1F,13µM*,-1%,3%,1,0%,-6
Cc1ccc(C)c(S(=O)(=O)NC2CCSC2=O)c1 (stereo not given),19%,-27%,x,x,-9%,x
CCCn1c(SCC(=O)Nc2cc(Cl)ccc2Cl)n[nH]c1=O,1.2µM*,u,x,-1,-2%,-2
COc1ccc(CN2CC(=O)N(c3cccc(Cl)c3)C2=S)cc1OC,0%,10µM*,14%,1,3%,-4
C/C(=N\NC(=O)c1ccccc1)c1cccc(Br)c1,3%,58%,x,48*,-1%,124*
Cc1cc(C)n(CC(=O)N/N=C/c2ccc3c(c2)OCO3)n1,3.7µM*,32%,7%,1,18%,12
CC1CCc2c(sc(NC(=O)CSc3ncn[nH]3)c2C#N)C1 (stereo not given),-13%,-22%,-17%,-3,2%,-19
CC(C)c1csc(CN2CCN(CCc3ccccc3)C(CCO)C2)n1 (stereo not given),1.7µM*,u,0%,-4,-1%,-25
Cc1cc(NCCCn2ccnc2)n2nc(C)c(-c3ccccc3)c2n1,12µM*,x,-3%,44*,4%,33
N#CCC(=O)Nc1ccc(C(=O)OCC(=O)N=c2sccn2Cc2ccccc2Cl)cc1,u,12µM*,x,x,3%,x
COc1ccc(Cn2nnnc2C(CC(C)C)N2CCC(C(N)=O)CC2)cc1 (stereo not given),u,-10%,-4%,44*,0%,77*
Cc1ccc(NC(=O)c2nn(C34CC5CC(CC(C5)C3)C4)cc2[N+](=O)[O-])cc1,1.5µM*,u,21%,18,-2%,62
O=C(CN1CCN(c2ncccn2)CC1)N1CCN(C(c2ccccc2)c2ccccc2)CC1,x,x,-18%,x,x,x
